HP1b chromo inh = HP1-beta chromodomain-methylated histone interaction inhibition. P83916. AlphaScreen HP1-beta / biotin-H3K9me3 peptide binding. Potency, µM (top dose mostly 114 µM), inactives show at the top dose activity change, negative = inhibition, most hits filed as inhibitors. actives 0.56% (n = 390,000). AID 540317; note: nearly all actives have a fitted effect of over 70% in size
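HP1-beta protein (50 nM final) preincubated 30 min at room temperature with biotinylated H3(1-18)K9me3 peptide (50 nM) in PBS pH 7.4, 0.01% Tween-20, then compound added for 30 min. AlphaScreen streptavidin donor/nickel chelate acceptor beads (10 ug/mL final), 30 min dark, luminescence read.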
12-LOX inh = blocks human arachidonate 12S-lipoxygenase; actives 1.1% (n = 580,000); Potency, µM (highest dose often 108 µM), for inactives: at the top dose activity change, negative = inhibition, actives largely listed as inhibitors; P18054; purified 12hLO, xylenol orange hydroperoxide absorbance; note: % is set by controls: 0 for no effect and ±100 for the full control effect
Target sequence (P18054 whole entry, looked up): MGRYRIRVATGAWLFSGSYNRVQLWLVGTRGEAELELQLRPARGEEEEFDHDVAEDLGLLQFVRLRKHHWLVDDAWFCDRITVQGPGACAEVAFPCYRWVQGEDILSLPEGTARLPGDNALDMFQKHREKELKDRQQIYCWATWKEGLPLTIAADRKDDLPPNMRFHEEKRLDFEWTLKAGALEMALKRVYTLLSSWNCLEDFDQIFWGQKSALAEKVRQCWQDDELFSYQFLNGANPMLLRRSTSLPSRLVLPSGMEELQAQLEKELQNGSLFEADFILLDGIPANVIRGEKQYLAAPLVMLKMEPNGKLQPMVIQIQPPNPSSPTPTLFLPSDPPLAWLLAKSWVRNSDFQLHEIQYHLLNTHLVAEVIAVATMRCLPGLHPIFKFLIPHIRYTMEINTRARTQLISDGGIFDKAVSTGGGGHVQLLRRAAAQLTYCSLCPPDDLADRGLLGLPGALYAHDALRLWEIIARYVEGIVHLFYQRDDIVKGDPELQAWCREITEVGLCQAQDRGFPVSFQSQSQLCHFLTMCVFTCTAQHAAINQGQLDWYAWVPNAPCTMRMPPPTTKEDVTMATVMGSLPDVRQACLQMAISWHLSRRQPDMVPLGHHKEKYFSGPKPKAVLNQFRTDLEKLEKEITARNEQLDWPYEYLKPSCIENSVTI
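Hydroperoxide product was detected by ferrous iron/xylenol orange as the 573 to 405 nm absorbance ratio. Arachidonic acid at 40 uM (final) was turned over for 30 min at room temperature by 150 nM human 12hLO, pH 7.0 Hepes buffer, after 15 min compound preincubation.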
JMJD2A Tudor = JMJD2A Tudor domain (human) inhibition. O75164. AlphaScreen JMJD2A-Tudor / H3K4me3 peptide binding. Potency, µM (series often up to 114 µM), for the others: at the highest dose activity change, negative = inhibition, most hits filed as inhibitors. actives 4.4% (n = 390,000); note: % is set by controls: 0 for no effect and ±100 for the full control effect; nearly all actives have a fitted effect of over 50% in size
G9a block = blocks human histone lysine methyltransferase G9a | G9a H3K9 monomethylation, AlphaScreen, 2 h | Potency, µM (titrated, usually from 102 µM), without a hit: at the highest dose activity, negative = inhibition, most hits filed as inhibitors | actives 8.8% (n = 350,000) | AID 504332; note: % is set by controls: 0 for no effect and ±100 for the full control effect; nearly all actives have a fitted effect of over 75% in size
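Signal arises when biotinylated H3K9 peptide, once monomethylated, bridges streptavidin donor and antibody-captured acceptor beads. Enzyme at 20 nM was preincubated 15 min with test compounds; peptide 500 nM and SAM 20 uM then reacted for 2 h.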
Sfp inh = blocks B. subtilis Sfp PPTase activity. actives 3.5% (n = 310,000). Q9F4F7. Potency, µM, for inactives: largest response in the series, negative = inhibition, hits mostly inhibitors. Biochemical Sfp PPTase activity, qHTS;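 note: the enzyme is Sfp with the accession as filed and its product quenches rhodamine fluorescence; 0% = enzyme reaction without inhibitor and -100% = no enzyme wells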
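Step 1, compound plus 15 nM Sfp-PPTase, 15 min, room temperature. Step 2, add rhodamine-CoA (5 uM) and BHQ-2-YbbR (12.5 uM). Step 3, read 525/598 nm fluorescence at 0 and 30 min.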
BAZ2B block = inhibitors of human BAZ2B bromodomain; Potency, µM (series often up to 114 µM), for the others: top-dose activity change, negative = inhibition, actives largely listed as inhibitors; actives 4.4% (n = 360,000); Q9UIF8; AlphaScreen BAZ2B-H3K14Ac peptide displacement; AID 504333; note: % is set by controls: 0 for no effect and ±100 for the full control effect; nearly all actives have a fitted effect of over 60% in size
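AlphaScreen displacement: compounds (up to 110uM) incubated 30 min at room temperature with a preformed 50 nM BAZ2B/50 nM biotinylated H3K14Ac peptide complex in PBS pH 7.4 with Tween-20. Donor and acceptor beads at 10 ug/mL final added, 20 min light-protected before reading.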
Starred values were filed as active, the others as inactive; i = inactive; u = inconclusive; x = no result given; ! = not active in a repeat; [ ] = remark or other dose. Only some compounds are listed: those with a hit (about 8.7% of all), similar ones and a draw of the others. Calls come from the whole dose curve; as a rule, active = well fitted curve in the direction sought with a large enough effect; inconclusive = small, poorly fitted or top-dose-only effect, or another doubt; inactive = no such curve, though single readings can be large; an effect the other way counts as inactive or inconclusive. Potency is the fitted concentration of half-maximal effect.

SMILES	HP1b chromo inh	12-LOX inh	JMJD2A Tudor	G9a block	Sfp inh	BAZ2B block
Cc1ccc(C)c(Cn2c(N3CCN(C/C=C/c4ccccc4)CC3)nc3c2c(=O)[nH]c(=O)n3C)c1	x	7%	x	x	x	x
O=C(C[n+]1cccc2ccccc21)c1ccc(NC(=O)c2ccccc2)cc1	39%	-8%	-9%	25µM*	5%	-25%
Fc1ccc(CN2CCc3ccccc3C2)c(Cl)c1	x	-15%	x	x	x	x
COc1cccc(S(=O)(=O)N2CCC3(CC2)N(C)C(=O)CS3=O)c1 (stereo unspecified)	x	10%	x	x	x	x
COc1ccc(CN2CCC(N(CCc3ccccc3)Cc3ccccc3)CC2)c(OC)c1	u	u	3.2µM*	u	40µM*	40µM*
COCC(C)n1c(C)cc(C(=O)COC(=O)c2cccn2C)c1C (stereo unspecified)	-1%	-6%	-29%	x	x	x
Cc1ccc(/C=C2\SC(=S)N(NS(=O)(=O)c3ccc(C)cc3)C2=O)cc1	-5%	35µM*	u	x	-4%	50µM*
COC(=O)c1[nH]c2ccc(C)cc2c1NC(=O)CN1CCc2cc(OC)c(OC)cc2C1	16%	-9%	-26%	50µM*	-3%	u
CCCn1c(=O)c2ccccc2n2c(SCC(=O)NCc3cccs3)nnc12	2%	-7%	25µM*	u	-22%	-1%
COc1ccc(-c2ocnc2C(=O)Nc2cc(OC)cc(OC)c2)cc1	x	-18%	x	x	x	x
Cc1ccc(CCCC(=O)NCc2ccc(CN3CCCC3)cc2)cc1	x	-23%	x	x	x	x
CCC1Oc2ccc(NC(=O)Cc3cccc(OC)c3)cc2CN(Cc2ccc3c(c2)OCO3)C1=O (stereo unspecified)	x	-20%	x	x	x	x
Cc1ccc(/C(O)=C2\C(=O)C(=O)N(CCc3c[nH]c4ccccc34)C2c2cccnc2)cc1 (stereo unspecified)	7%	-7%	u	50µM*	12%	-4%
Cc1cccc(N2C(=O)CC(SC(=Nc3ccccc3)Nc3ccccc3)C2=O)c1 (stereo unspecified)	30%	322%	-23%	9%[59 µM]	8%	10%
CN1C(=O)/C(=N\OC(=O)c2ccccc2Cl)c2ccccc21	49%	-18%	-9%	u	-12%	u
CC(C)Oc1ccccc1C1CC(=O)Nc2cc3c(cc21)OCCO3 (stereo unspecified)	-11%	u	u	-9%[59 µM]	1%	50µM*
COc1ccc(N(CC(=O)NCc2ccco2)S(C)(=O)=O)cc1	26%	-10%	-11%	u	9%	-2%
CCc1ccc(OCC(=O)Nc2ncn[nH]2)c(Br)c1	47%	6%	-6%	-18%[59 µM]	x	89µM*
Cc1nc(N=Nc2ccc(S(=O)(=O)O)cc2S(=O)(=O)O)c(COP(=O)(O)O)c(C=O)c1O	x	-10%	x	u	u	x
CC(=O)Nc1ccc2c(c1)nc(CCNC(=O)c1ccc(C)c(F)c1)n2C	x	-8%	x	x	x	x
COc1ccc(/C=N/N=C2/NC(=O)C(CC(=O)O)S2)cc1OCc1ccccc1Cl (stereo unspecified)	-13%	3%	u	-13%	12%	50µM*
COCCN(C(=O)CSc1nc(N)cc(=O)[nH]1)c1c(N)n(Cc2ccccc2)c(=O)[nH]c1=O	14%	u	-11%	50µM*	x	9%
CCOc1cnc(-c2ccc(Cl)cc2)o1	13%	0%	9%	u	17%	-20%
CCOC(=O)c1c(-c2ccc(OC)cc2)csc1NC(=O)CCN1C(=O)c2ccccc2C1=O	-32%	u	-33%	u	50µM*	-18%
C=CCn1c(Cc2nc3ccccc3[nH]2)n[nH]c1=S	6%	-30%	8.9µM*	2µM*	-3%	u
SMILES	HP1b chromo inh	12-LOX inh	JMJD2A Tudor	G9a block	Sfp inh	BAZ2B block
CC1(c2ccccc2Cl)NC(=O)N(CC(=O)Nc2ccc(N3CCCCC3)cc2)C1=O (stereo unspecified)	-24%	5%	u	14µM*	x	35µM*
COc1cccc(OC)c1OCCCCCCN1CCN(C)CC1	41%	0%	-14%	-5%[2.33 µM]	9%	3%
COc1ccc(-c2cc(N3CCCC(NC(=O)c4ccc(C)nc4)C3)n[nH]2)cc1 (stereo unspecified)	x	-1%	x	x	x	x
CN(C)c1ccc(/C=C2\CCCc3c2nc2ccccc2c3C(=O)O)cc1	11%	-18%	-17%	40µM*	-27%	-23%
CN(CCS(=O)(=O)c1ccccc1)Cc1ccccc1	x	1%	x	x	x	x
CO[C@H]1[C@H](NC(=O)c2ccc(F)cc2)c2ccccc2C12CCNCC2	x	18%	x	x	x	x
O=S(=O)(Nc1ccc(N2CCOCC2)cc1)c1ccc2ccccc2c1	-23%	-8%	u	40µM*	-10%	u
Cc1ccc(CNC(=O)CC(C)S(=O)(=O)c2ccc3c(c2)NC(=O)CO3)cc1 (stereo unspecified)	40%	1%	-2%	0%	10%	-2%
CO/N=C(\C(=O)N[C@@H]1C(=O)N2C(C(=O)O)=C(CSc3nc(=O)c(O)nn3C)CSC12)c1csc(N)n1 (stereo partly specified)	x	x	x	28µM*!	x	x
O=C(/C(=N/N=C/c1ccc(O)c(O)c1)c1ccccc1)c1ccccc1	u	40µM*	25µM*	32µM*	5%	40µM*
CC(=O)c1ccc(N2CCN(CC(=O)N(CC(C)C)c3c(N)n(CC(C)C)c(=O)[nH]c3=O)CC2)cc1	50%	-6%	-24%	-3%	17%	-37%
O=C1CN(C(=O)CSc2nnc(Nc3ccccc3)s2)c2ccccc2N1	9%	-27%	-16%	u	-14%	-9%
CN(C)C(=O)c1nc(-c2ccc(Cl)cc2Cl)c2ccccn12	x	2%[6.33 µM]	x	x	x	x
Cc1ccc(S(=O)(=O)NCc2c(C)nn(Cc3ccccc3)c2C)cc1C	x	0%	x	x	x	x
COc1ccc(NC(C)C(=O)N/N=C/c2ccccc2OCc2cccc(Br)c2)cc1 (stereo unspecified)	u	-2%	11µM*	40µM*	5%	10µM*
CCOC(=O)CNC(=O)c1sc2nc(C)cc(C)c2c1N	50%	2%	17%	50µM*	7%	-1%
CCOC(=O)c1c(NC(=O)CCC(=O)O)sc2c1CCCCC2	u	u	u	7.9µM*	u	-5%
COCCN(CCOC)Cc1cc(=O)oc2cc(C)c(Cl)cc12	x	45µM*	x	x	x	x
O=C(CSS(=O)(=O)O)N1CCN(C(=O)c2ccoc2)CC1	47%	0%	-8%	20µM*	16µM*	0%
CSC1=C(C#N)C(c2ccncc2)C(C(=O)Nc2ccccc2)=C(C)N1 (stereo unspecified)	47%	-6%	0%	25µM*	15%	-14%
COc1cccc(S(=O)(=O)N2CCCN(C)c3ccccc32)c1	x	22µM*	x	x	x	x
CCCn1ccnc1CN1C[C@@H](NC(=O)c2ccon2)C[C@H]1C(=O)NCC	x	113%	x	x	x	x
CCOC(=O)C1CCCN(S(=O)(=O)c2cc3c4c(c2)CCN4C(=O)CC3)C1 (stereo unspecified)	12%	-10%	-10%	u	x	-11%
O=C(N[C@H]1[C@H]2CCO[C@H]2[C@@H]1N1CCCC1)c1ccc(-c2cccc(F)c2)cc1	x	5%	x	x	x	x
COc1ccc(N=CC2CCCCC2=O)c([N+](=O)[O-])c1 (stereo unspecified)	45µM*	-1%	25µM*	x	x	x
CCc1nc2nccc(-c3cccc(OC)c3)n2n1	x	38%	x	x	x	x
